# Sampled rows, rich in hits. Any-hit rate of the full collection: about 2.2%.
# HGIII-sPLA2 inh: human group III sPLA2 inhibitors, primary screen, biochemical, QFRET, BODIPY PC-A2 liposome substrate. Group 3 secretory phospholipase A2 (Homo sapiens), Q9NZ20. QFRET BODIPY PC-A2 liposome hydrolysis, fluorescence. inhibition, % at 12.2 µM. 0.56% of 370,000 active. AID 743126, 2013;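 active means inhibition above mean plus 3 SD of compounds lying within the high and low control bounds, cut at about 19% in these data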;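 further: 0% = median of test compound wells and 100% = no enzyme DMSO wells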
# Efflux pump mplx: inhibitors of Candida efflux pumps in yeast, primary screen, S. cerevisiae, Nile Red, multiplex; S. cerevisiae Candida pump triplex; inhibition, % at 10 µM; 0.44% of 330,000 active;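 active means plate passing quality check with inhibition over a set limit, or well fluorescence over plate mean plus 4 SD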;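 further: Nile Red retained in pooled yeast measured as flow cytometry median fluorescence; 0% = buffer negative control and 100% = Enniatin B positive control; higher means more Nile Red kept so more efflux inhibition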
# Mot1-301 SUMO: yeast Mot1-301 growth rescue at high temperature, primary screen, SUMOylation pathway inhibitor project, S. cerevisiae, ATP luminescence, 38.5C | S. cerevisiae Mot1-301 growth rescue; percent above DMSO median, 100 means doubled | growth rescue, % at 18.8 µM | 1% of 320,000 active;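 active means every valid replicate shows activation above 250% relative to neutral control wells; inactive means the rest, any valid replicate at or below 250%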;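 further: OY570 slx delta 5 strain wells were the positive control but not used for scaling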
# SKN-1 block: suppressors of acrylamide-induced Pgst-4::GFP reporter in worms, primary screen, SKN-1 inhibitor project, whole organism, uHTS, GFP/RFP fluorescence ratio, strain VP596; C. elegans VP596 Pgst-4::GFP/RFP ratio, 24 h; inhibition, % at 21.8 µM; 0.49% of 360,000 active; AID 624304, 2012;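 active means interference check ratio from 0.5 to 1.5 plus GFP to RFP signal ratio inhibition reaching or exceeding a fixed threshold, cut at about 30% in these data, passing the limit was not always enough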
# Mot1 SUMO dose: growth restoration of Mot1-301 yeast on galactose, dose response, SUMO pathway inhibitor project, whole organism, S. cerevisiae, ATP luminescence, cherry-picked samples | shares compounds with Mot1-301 SUMO | S. cerevisiae Mot1-301 galactose growth, 24 h; -100 = growth of slx-deleted rescue strain | growth activity, percent, % at 42 µM | 2,300 tested, under 10 active | AID 493004, 2010;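 active means Signal drops as the depositor expects, and the fitted half-maximal dose is no more than ten times the top valid tested dose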;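 further: more negative values mean stronger growth rescue toward the control strain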
# An asterisk follows results filed as active; x = not tested or not shown.
SMILES,HGIII-sPLA2 inh,Efflux pump mplx,Mot1-301 SUMO,SKN-1 block,Mot1 SUMO dose
CN(C)S(=O)(=O)c1cccc(NC(=O)C(c2ccccc2)c2ccccc2)c1,-7,0,404*,-3,0
COC(=O)[C@]12C[C@H](CC(=O)NCC3CCCCC3)C(=O)N(Cc3ccccc3)C1=C[C@H](C(C)C)O[C@@H]2C1CC1,-6,x,x,x,x
O=C(Nc1nc(-c2cccs2)cs1)c1ccc(Cl)s1,2,0,42,30,x
CCc1nnc(NC(=O)CSc2nnc(CNC(=O)c3ccccc3F)n2C)s1,2,0,-4,7,x
N#C/C(=C\c1cc([N+](=O)[O-])c(N2CCOCC2)cc1N1CCOCC1)c1nc2ccccc2[nH]1,2,0,361*,-18,1
Cc1sc2nc(SCC(=O)NCCOCCO)n(C)c(=O)c2c1C,4,0,983*,11,0
CS(=O)(=O)N(CC(=O)N1CCN(c2ccccc2F)CC1)C1CCCCC1,0,0,680*,-1,0
